The text below walks through data of PubChem BioAssay (NCI).

The panel holds about 83,000 compounds, 20% with a hit somewhere; the sample as a whole holds those more often.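 How to read the values: 0–100, growth inhibition (40 = 60% inhibited); 0, no net growth; -100 to 0, cell death (-40 = 40% of starting cells died; -100 = all dead).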 Values without a mark were called inactive. Calls of active or inactive are those of the source. Rule for the calls: active = growth percent below 10; inactive = the rest.

Some test systems named below: HCT-15 colon; HT29 colon; SNB-75 CNS; SNB-19 CNS; U251 CNS; PC-3 prostate; SK-MEL-5 melanoma; UACC-62 melanoma; LOX IMVI melanoma; SK-MEL-28 melanoma; SK-MEL-2 melanoma; EKVX NSCLC; SN12C renal; UO-31 renal; TK-10 renal; ACHN renal; CAKI-1 renal; A498 renal; CCRF-CEM leukemia; MOLT-4 leukemia.
Holding throughout (test): NCI-60 one-dose screen, 48 h (100 = growth as untreated, 0 = no growth, -100 = all killed)
What all share (details): 10 µM unless noted

As to `CCCCCCCCn1ccc2cc(NC(=O)CN3CCN(c4nc(C)cc(Cl)n4)CC3)ccc21`, the growth in the experiment on HCT-15 colon is 77.1%; in the experiment on HT29 colon, 65.3%; with SNB-75 CNS it was 87%; in the experiment with SNB-19 CNS, 102%; with U251 CNS, 92.8%; in the experiment on PC-3 prostate, 75.6%. The growth is 91.1% in the experiment with SK-MEL-5 melanoma; 76.4% in the experiment with UACC-62 melanoma; 99.6% with LOX IMVI melanoma; 98% in the experiment on SK-MEL-28 melanoma; 122% in the experiment with SK-MEL-2 melanoma; 93.6% in the experiment with EKVX NSCLC. Besides, the growth in the experiment on SN12C renal is 99.5%; in the experiment on UO-31 renal, 58.9%; in the experiment on TK-10 renal it was 108%; with ACHN renal, 98.1%; in the experiment with CAKI-1 renal, 87.2%; in the experiment on A498 renal, 109%. The growth in the experiment with CCRF-CEM leukemia was -34.6% (active); in the experiment with MOLT-4 leukemia, 4.97% (active).

Turning to `CCCCC(=O)Nc1ncc(Cc2ccc(Cl)cc2)s1`, the growth was 40.3% with HCT-15 colon; 28.6% in the experiment on HT29 colon; 46.5% in the experiment with SNB-75 CNS; 77.2% with SNB-19 CNS; 65.6% in the experiment on U251 CNS; 80.9% in the experiment on PC-3 prostate. For the same compound, the growth is 80.3% with SK-MEL-5 melanoma; 49.6% in the experiment on UACC-62 melanoma; 64.8% with LOX IMVI melanoma; 74.2% in the experiment on SK-MEL-28 melanoma; 90.4% in the experiment on SK-MEL-2 melanoma; 72.2% with EKVX NSCLC. For the same compound, the growth in the experiment on SN12C renal was 74.6%; in the experiment with UO-31 renal, 58.2%; in the experiment on TK-10 renal it was 84.8%; with ACHN renal, 81.8%; in the experiment on CAKI-1 renal, 42.3%; in the experiment on CCRF-CEM leukemia, 76.4%. Besides, in the experiment on MOLT-4 leukemia, the growth is 66.2%.

As for `CCN(CC)CCOc1ccc(-c2c(-c3ccccc3)c(=O)oc3ccccc23)cc1`, the growth in the experiment with HCT-15 colon is 72.2%; with HT29 colon, 51.7%; in the experiment on SNB-75 CNS, 81.8%; in the experiment on SNB-19 CNS, 90.7%; in the experiment on U251 CNS it was 85.5%; with PC-3 prostate, 64.9%. In addition, the growth in the experiment on SK-MEL-5 melanoma is 71.6%; with UACC-62 melanoma it was 82.7%; with LOX IMVI melanoma it was 81.3%; in the experiment with SK-MEL-28 melanoma, 98.6%; with SK-MEL-2 melanoma, 82.5%; with EKVX NSCLC, 94.6%. For the same compound, the growth with SN12C renal was 80.3%; in the experiment on UO-31 renal it was 61.5%; in the experiment on TK-10 renal it was 95.9%; in the experiment on ACHN renal, 100%; in the experiment on CAKI-1 renal, 97.5%; with A498 renal, 72%. The growth in the experiment with CCRF-CEM leukemia was 95.7%; in the experiment on MOLT-4 leukemia it was 80.7%.

As to `CC(C)=NNc1ccccn1`, the growth in the experiment on HCT-15 colon was 27.9%; with HT29 colon, 27.4%; with SNB-75 CNS, 79.2%; in the experiment with SNB-19 CNS it was 62.3%; in the experiment with U251 CNS, 39.6%; with PC-3 prostate, 47.1%. In addition, the growth is 69.7% with SK-MEL-5 melanoma; 56.6% in the experiment with UACC-62 melanoma; 29.7% in the experiment with LOX IMVI melanoma; 57.1% with SK-MEL-28 melanoma; 83.2% in the experiment on SK-MEL-2 melanoma; 18.8% in the experiment on EKVX NSCLC. In addition, the growth in the experiment on SN12C renal is 45.4%; with UO-31 renal it was 29.5%; in the experiment with TK-10 renal, 39%; in the experiment with ACHN renal, 27.9%; in the experiment with CAKI-1 renal, 29.1%; with A498 renal it was 78.1%. In addition, the growth is 26.8% in the experiment with CCRF-CEM leukemia and 25.4% in the experiment with MOLT-4 leukemia.

With `c1ccc(C2=NN[C@H](c3cn(-c4ccccc4)nc3-c3ccccc3)C2)cc1`, the growth was 86.5% with HCT-15 colon; 65.2% with HT29 colon; -32.7% (active) in the experiment with SNB-75 CNS; 55% with SNB-19 CNS; 7.2% (active) in the experiment on U251 CNS; 43.5% with PC-3 prostate. Further, the growth in the experiment on SK-MEL-5 melanoma was 64%; in the experiment with UACC-62 melanoma, 90.3%; with LOX IMVI melanoma it was 24.4%; in the experiment on SK-MEL-28 melanoma, 50.2%; with SK-MEL-2 melanoma, 54.8%; in the experiment with EKVX NSCLC it was 41.4%. Further, the growth with SN12C renal is 46.6%; in the experiment with UO-31 renal, 9.32% (active); with TK-10 renal, 17.9%; in the experiment on ACHN renal it was -4.87% (active); in the experiment with CAKI-1 renal, 4.95% (active); in the experiment with CCRF-CEM leukemia, 89.3%. The growth in the experiment on MOLT-4 leukemia was 80.5%.

As to `CCn1c(SCC(=O)c2ccc(Br)cc2)nnc1-c1ccncc1`, the growth in the experiment with HCT-15 colon is 106%; in the experiment with HT29 colon, 107%; in the experiment with SNB-75 CNS, 81.7%; in the experiment on SNB-19 CNS, 99.2%; with U251 CNS it was 99.6%; in the experiment with PC-3 prostate it was 102%. Further, the growth was 98.9% in the experiment on SK-MEL-5 melanoma; 96.8% with UACC-62 melanoma; 101% in the experiment with LOX IMVI melanoma; 109% in the experiment on SK-MEL-28 melanoma; 104% in the experiment on SK-MEL-2 melanoma; 102% with EKVX NSCLC. Also, the growth in the experiment with SN12C renal is 107%; in the experiment with UO-31 renal, 91.4%; in the experiment with TK-10 renal, 116%; in the experiment with ACHN renal, 109%; with CAKI-1 renal, 95.6%; with CCRF-CEM leukemia, 108%. Besides, in the experiment on MOLT-4 leukemia, the growth is 101%.

With `Cc1cccc(Cl)c1NC(=O)c1ccc2nc(NC(=O)NCCN(C)C)sc2c1`, the growth was 99.3% in the experiment on HCT-15 colon; 80.1% with HT29 colon; 23.7% in the experiment with SNB-75 CNS; 105% in the experiment with SNB-19 CNS; 80.4% with U251 CNS; 62.2% with PC-3 prostate. Besides, the growth in the experiment with SK-MEL-5 melanoma was 67.3%; in the experiment on UACC-62 melanoma, 97.3%; in the experiment with LOX IMVI melanoma, 91.5%; in the experiment with SK-MEL-28 melanoma, 87.6%; in the experiment with SK-MEL-2 melanoma, 103%; in the experiment on EKVX NSCLC, 104%. Further, the growth was 92% with SN12C renal; 90.1% in the experiment with UO-31 renal; 111% in the experiment with TK-10 renal; 92.9% with ACHN renal; 95.1% in the experiment with CAKI-1 renal; 79.4% in the experiment on CCRF-CEM leukemia. For the same compound, the growth in the experiment with MOLT-4 leukemia is 80.2%.

In the case of `COc1cc(NC(C)CCCNC(C)C)c2ncccc2c1OC` (stereo not given), the growth in the experiment with HCT-15 colon was 99.3%; in the experiment with HT29 colon, 120%; in the experiment with SNB-75 CNS, 87.6%; in the experiment on SNB-19 CNS it was 93%; in the experiment with U251 CNS, 92%; with PC-3 prostate it was 90.8%. For the same compound, the growth in the experiment with SK-MEL-5 melanoma was 97.9%; with UACC-62 melanoma, 85%; in the experiment with LOX IMVI melanoma, 83.5%; in the experiment with SK-MEL-28 melanoma it was 108%; in the experiment on SK-MEL-2 melanoma, 90.8%; in the experiment with EKVX NSCLC, 105%. Besides, the growth in the experiment on SN12C renal was 85.8%; in the experiment on UO-31 renal it was 57.7%; in the experiment on TK-10 renal, 105%; in the experiment on ACHN renal, 104%; in the experiment with CAKI-1 renal, 88.2%; with CCRF-CEM leukemia, 89.3%. In addition, the growth in the experiment with MOLT-4 leukemia was 98.4%.
